This passage reports PXC50 and Percent Effect results from ChEMBL document CHEMBL3988442, “University of Dundee, Small-Polar-MMV Screening Library” (2021).

For part of these data: Potency and affinity values are given separately. Bounds are passed on as bounds.

Assay [1] deals with T1, Methionyl-tRNA synthetase, putative (Leishmania donovani (strain BPK282A1)) (UniProt E9BF75).
T1 sequence (whole entry): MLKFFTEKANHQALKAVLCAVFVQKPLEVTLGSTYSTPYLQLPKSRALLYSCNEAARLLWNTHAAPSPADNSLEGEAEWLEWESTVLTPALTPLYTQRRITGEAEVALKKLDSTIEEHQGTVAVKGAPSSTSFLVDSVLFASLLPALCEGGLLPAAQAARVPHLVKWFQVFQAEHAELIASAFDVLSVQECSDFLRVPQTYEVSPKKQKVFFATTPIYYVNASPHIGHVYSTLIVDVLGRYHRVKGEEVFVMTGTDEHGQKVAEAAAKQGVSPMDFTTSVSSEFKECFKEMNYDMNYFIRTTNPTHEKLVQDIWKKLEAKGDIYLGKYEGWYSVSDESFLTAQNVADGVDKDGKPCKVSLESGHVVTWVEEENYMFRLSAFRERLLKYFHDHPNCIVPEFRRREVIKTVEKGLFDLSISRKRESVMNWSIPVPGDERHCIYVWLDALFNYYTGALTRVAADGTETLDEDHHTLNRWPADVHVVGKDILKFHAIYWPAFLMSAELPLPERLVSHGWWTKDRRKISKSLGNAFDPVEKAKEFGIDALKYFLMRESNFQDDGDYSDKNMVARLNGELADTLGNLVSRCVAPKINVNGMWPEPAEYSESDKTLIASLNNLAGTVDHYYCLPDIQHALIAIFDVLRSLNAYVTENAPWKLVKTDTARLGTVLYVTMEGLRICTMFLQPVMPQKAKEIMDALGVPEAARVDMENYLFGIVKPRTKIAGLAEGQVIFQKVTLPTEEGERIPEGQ
Nature of the assay: Leishmania donovani Methionine tRNA synthetase (LdMetRS):v7. Dose response assay. Type of assay: functional. Also noted: conc 80 nM, time 150 minutes.

Assay [2] deals with Protein translocase subunit SecA (Escherichia coli (strain K12)) (UniProt P10408). Kind of assay: Assay to Identify E. coli SecA ATPase Inhibitors. Type of assay: functional. The settings on record: 30 µM. On the set-up: scale not given: direction of the effect not stated beside the values.
Assay [3] has as its target T2, Ubiquitin-activating enzyme e1, putative (Leishmania donovani (strain BPK282A1)) (UniProt E9BSI1).
T2 sequence (whole entry): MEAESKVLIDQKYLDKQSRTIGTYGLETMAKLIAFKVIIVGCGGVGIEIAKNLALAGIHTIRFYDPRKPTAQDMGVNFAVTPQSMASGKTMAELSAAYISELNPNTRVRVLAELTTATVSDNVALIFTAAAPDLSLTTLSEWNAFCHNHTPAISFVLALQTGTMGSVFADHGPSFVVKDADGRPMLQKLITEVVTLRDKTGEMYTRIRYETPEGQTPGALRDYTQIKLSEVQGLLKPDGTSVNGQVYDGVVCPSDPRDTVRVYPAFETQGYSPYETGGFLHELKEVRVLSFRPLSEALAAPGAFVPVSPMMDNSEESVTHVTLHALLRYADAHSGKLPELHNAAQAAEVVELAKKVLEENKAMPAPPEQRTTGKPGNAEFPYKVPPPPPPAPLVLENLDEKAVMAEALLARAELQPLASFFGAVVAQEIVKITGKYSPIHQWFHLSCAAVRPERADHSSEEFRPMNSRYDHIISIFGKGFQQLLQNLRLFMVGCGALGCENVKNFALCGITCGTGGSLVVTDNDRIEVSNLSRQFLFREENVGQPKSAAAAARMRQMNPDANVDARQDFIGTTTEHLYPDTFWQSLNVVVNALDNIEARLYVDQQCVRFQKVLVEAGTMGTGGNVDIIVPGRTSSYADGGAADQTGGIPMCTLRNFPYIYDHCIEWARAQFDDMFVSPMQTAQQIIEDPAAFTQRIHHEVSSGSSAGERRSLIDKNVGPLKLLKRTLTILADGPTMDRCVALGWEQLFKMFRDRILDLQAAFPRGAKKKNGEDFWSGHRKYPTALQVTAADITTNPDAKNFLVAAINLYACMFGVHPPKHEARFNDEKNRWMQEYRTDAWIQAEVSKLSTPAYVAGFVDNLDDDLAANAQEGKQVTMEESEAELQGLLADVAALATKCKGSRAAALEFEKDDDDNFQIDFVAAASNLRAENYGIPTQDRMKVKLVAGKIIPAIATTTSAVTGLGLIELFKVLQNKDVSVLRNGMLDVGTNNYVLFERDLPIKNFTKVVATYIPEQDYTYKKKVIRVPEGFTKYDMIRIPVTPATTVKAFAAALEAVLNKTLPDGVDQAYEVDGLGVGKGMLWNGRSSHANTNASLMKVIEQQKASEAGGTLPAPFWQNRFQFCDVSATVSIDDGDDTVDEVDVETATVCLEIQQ
Kind of assay: Leishmania donovani Ubiquitin Activating Enzyme (LdE1). The class given is functional. On the set-up: scale not given: direction of the effect not stated beside the values. The settings on record: 30 µM.

Assay [4] has as its target AMP-activated protein kinase, AMPK (Homo sapiens) (UniProt P54646+O43741+P54619+Q9UGJ0+Q9Y478+Q13131+Q9UGI9). Kind of assay: AMP-dependent Kinase enzyme assay. An in vitro enzyme assay that detects ADP turnover that is directly proportional to AMPK activity. This uses naive AMPK that is activated during the assay with MK-8722. The class given is functional. On the set-up: scale not given: direction of the effect not stated beside the values. The settings on record: 30 µM.

Assay [5] deals with Sialic acid-binding Ig-like lectin 9 (Homo sapiens) (UniProt Q9Y336). Kind of assay: Hs-Siglec9 ALPHAscreen SOP 20170721. Also noted: scale not given: direction of the effect not stated beside the values. Particulars: 10 µM. For orientation: Bead proximity is the source of the signal in Alpha formats.
For a further assay, the system named is Trypanosoma cruzi. Kind of assay: Trypanosoma cruzi phosphomannomutase and mannose-1-phosphate guanylyltransferase assay. The class given is functional. On the set-up: scale not given: direction of the effect not stated beside the values. Particulars: 10 µM.
Assay [6] addresses T3, Arginase-2, mitochondrial (Homo sapiens) (UniProt P78540).
T3 sequence (whole entry): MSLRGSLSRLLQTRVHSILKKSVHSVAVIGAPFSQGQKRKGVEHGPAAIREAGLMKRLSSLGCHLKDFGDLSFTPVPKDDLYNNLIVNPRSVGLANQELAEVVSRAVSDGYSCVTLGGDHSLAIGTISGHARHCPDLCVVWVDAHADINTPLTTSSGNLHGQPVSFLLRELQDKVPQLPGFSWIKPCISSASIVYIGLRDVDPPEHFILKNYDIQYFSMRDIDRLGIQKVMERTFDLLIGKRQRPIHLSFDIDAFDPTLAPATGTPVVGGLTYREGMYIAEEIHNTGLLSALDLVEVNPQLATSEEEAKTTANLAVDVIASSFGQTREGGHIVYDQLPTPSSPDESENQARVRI
Kind of assay: in vitro enzyme assay to detect the production of urea directly proportional to the activity of Arginase II. On the set-up: scale not given: in the data most compounds retested in dose-response had high values. The settings on record: 33.3 µM. Type of assay: functional.

The target in assay [7] is T4, Proteasome subunit beta (Trypanosoma cruzi) (UniProt O96673).
T4 sequence (whole entry): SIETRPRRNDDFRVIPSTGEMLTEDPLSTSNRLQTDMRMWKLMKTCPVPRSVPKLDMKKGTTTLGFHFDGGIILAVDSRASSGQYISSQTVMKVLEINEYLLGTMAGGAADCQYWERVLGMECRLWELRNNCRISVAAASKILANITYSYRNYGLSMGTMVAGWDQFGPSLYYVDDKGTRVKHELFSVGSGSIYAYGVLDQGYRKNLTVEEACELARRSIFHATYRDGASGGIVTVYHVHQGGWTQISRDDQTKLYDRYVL
Nature of the assay: Trypanosoma cruzi proteasome chymotrypsin-like activity (TcProtChymo) assay. On the set-up: scale not given: in the data most compounds retested in dose-response had high values. The class given is functional. Particulars: 9.37 µM.

The species named for a further assay is Homo sapiens. Kind of assay: To identify inhibition of the IFN signalling (Jak-Stat) pathway via expression of an eGFP reporter gene under the control of an IFN-stimulated response element (ISRE) containing MxA promoter. The class given is functional. Also noted: scale not given: direction of the effect not stated beside the values. Particulars: 30 µM. (In a reporter assay the amount or activity of a reporter protein is the signal.)

For assay [8], the target named is T5, Tyrosyl-tRNA synthetase, putative (Trypanosoma cruzi (strain CL Brener)) (UniProt Q4DSP6).
T5 sequence (whole entry): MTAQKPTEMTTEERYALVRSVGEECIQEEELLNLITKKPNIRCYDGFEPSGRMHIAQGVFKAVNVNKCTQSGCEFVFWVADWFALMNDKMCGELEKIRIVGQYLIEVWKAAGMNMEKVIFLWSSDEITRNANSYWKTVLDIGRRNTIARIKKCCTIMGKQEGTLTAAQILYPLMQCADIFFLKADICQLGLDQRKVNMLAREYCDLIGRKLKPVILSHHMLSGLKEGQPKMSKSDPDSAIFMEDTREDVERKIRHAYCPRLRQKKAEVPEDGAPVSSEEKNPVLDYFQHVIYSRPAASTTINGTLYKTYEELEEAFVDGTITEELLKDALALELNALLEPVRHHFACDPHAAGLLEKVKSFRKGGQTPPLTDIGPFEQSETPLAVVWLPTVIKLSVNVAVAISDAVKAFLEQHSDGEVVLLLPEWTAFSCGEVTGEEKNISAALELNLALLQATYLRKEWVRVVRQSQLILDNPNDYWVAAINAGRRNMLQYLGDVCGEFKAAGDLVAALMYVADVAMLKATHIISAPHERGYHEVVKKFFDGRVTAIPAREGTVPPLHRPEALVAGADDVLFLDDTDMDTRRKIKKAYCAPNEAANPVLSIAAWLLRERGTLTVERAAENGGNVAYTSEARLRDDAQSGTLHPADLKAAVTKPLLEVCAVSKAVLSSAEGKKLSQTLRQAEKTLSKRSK
Kind of assay: Trypanosoma cruzi tyrosyl tRNA synthetase (TcYRS) _High Tyrosine SOP. On the set-up: scale not given: in the data most compounds retested in dose-response had high values. Particulars: 30 µM. Type of assay: functional.

For assay [9], the target named is T5, Tyrosyl-tRNA synthetase, putative (Trypanosoma cruzi (strain CL Brener)). Nature of the assay: Trypanosoma cruzi tyrosyl tRNA synthetase (TcYRS) SOP. Type of assay: functional. On the set-up: scale not given: direction of the effect not stated beside the values. The settings on record: 30 µM.
In assay [10] the target is Chromo domain-containing protein 1 (Saccharomyces cerevisiae (strain ATCC 204508 / S288c) (Baker's yeast)) (UniProt P32657). Nature of the assay: ScCHD-1 Enzyme Inhibition Assay. Also noted: scale not given: in the data most compounds retested in dose-response had high values. Type of assay: functional. Particulars: 30 µM.
Chromo domain-containing protein 1 (Saccharomyces cerevisiae (strain ATCC 204508 / S288c) (Baker's yeast)), sequence (P32657 whole entry, the tested form may be a part): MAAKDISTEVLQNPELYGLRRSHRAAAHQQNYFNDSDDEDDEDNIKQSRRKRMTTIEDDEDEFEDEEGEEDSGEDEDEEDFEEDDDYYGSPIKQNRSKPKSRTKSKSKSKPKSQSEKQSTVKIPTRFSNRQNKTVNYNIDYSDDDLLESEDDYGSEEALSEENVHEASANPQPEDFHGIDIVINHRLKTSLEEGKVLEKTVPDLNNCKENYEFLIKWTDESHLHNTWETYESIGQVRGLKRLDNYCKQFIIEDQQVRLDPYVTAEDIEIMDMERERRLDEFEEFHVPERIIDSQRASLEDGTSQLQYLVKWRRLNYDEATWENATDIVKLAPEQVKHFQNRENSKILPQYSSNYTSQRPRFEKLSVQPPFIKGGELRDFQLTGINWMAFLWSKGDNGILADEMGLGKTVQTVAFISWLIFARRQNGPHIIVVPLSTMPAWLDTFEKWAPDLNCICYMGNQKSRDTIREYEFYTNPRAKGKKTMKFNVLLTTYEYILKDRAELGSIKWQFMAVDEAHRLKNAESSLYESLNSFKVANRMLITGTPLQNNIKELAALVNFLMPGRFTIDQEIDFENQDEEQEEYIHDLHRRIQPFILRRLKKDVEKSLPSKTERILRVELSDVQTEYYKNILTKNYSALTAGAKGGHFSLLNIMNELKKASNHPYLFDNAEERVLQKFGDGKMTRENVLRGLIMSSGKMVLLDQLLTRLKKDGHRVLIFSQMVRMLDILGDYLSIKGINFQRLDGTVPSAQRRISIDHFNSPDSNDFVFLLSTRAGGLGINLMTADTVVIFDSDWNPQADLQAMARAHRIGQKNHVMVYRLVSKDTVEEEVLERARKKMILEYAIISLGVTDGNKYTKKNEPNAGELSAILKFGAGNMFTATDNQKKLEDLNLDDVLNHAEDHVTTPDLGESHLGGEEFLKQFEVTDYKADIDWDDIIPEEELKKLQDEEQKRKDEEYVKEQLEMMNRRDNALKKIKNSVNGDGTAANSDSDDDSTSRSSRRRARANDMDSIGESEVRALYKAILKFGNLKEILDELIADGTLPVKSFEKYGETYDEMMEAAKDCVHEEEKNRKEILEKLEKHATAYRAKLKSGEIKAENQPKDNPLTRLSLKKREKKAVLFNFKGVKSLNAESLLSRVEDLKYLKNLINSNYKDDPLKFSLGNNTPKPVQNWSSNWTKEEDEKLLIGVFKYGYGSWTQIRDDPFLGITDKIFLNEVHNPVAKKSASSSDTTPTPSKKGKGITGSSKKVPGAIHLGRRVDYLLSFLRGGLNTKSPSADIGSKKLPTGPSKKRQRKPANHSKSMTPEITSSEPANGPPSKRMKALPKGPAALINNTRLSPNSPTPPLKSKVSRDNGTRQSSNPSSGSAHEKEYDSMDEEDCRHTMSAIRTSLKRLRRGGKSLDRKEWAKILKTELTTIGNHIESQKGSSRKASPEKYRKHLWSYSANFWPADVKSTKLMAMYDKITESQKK

Protein translocase subunit SecA (Escherichia coli (strain K12)), sequence (P10408 whole entry): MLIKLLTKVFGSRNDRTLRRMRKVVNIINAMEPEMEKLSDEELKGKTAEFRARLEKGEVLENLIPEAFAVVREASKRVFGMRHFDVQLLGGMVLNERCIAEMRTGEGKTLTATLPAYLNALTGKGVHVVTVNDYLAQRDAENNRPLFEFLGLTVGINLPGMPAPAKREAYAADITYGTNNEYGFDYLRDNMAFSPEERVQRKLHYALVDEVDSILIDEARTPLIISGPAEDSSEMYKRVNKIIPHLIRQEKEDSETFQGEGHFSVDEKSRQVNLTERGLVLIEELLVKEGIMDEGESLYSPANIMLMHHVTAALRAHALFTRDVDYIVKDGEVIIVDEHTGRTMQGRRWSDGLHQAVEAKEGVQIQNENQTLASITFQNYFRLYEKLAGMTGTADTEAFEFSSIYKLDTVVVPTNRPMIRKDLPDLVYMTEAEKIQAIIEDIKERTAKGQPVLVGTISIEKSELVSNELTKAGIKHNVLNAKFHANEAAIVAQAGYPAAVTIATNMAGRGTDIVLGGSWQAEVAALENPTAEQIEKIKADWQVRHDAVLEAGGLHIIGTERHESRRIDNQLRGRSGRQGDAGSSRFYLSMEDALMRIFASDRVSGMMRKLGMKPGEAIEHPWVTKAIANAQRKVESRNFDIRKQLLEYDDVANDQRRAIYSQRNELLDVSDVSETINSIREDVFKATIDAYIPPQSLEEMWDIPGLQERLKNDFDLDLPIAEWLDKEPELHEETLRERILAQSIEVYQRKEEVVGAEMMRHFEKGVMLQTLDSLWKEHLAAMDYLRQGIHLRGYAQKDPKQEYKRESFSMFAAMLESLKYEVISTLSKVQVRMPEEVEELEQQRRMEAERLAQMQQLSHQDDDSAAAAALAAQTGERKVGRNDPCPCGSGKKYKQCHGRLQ
Sialic acid-binding Ig-like lectin 9 (Homo sapiens), sequence (Q9Y336 whole entry): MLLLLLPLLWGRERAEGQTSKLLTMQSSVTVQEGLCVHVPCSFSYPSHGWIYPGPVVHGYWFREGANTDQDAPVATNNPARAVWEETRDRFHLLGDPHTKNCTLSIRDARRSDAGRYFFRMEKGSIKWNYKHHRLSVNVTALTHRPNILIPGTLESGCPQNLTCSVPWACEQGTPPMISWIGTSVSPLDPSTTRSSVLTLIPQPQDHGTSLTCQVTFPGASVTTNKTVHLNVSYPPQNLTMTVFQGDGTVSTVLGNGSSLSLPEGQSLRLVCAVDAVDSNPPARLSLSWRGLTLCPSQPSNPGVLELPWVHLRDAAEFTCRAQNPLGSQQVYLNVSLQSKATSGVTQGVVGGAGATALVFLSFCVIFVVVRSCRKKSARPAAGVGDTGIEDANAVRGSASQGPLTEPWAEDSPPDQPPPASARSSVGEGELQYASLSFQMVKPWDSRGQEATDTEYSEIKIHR

As to `CC(C)c1nc2c(n1C)CCN(Cc1nc(-c3cccnc3)no1)C2`, the PXC50 in assay [1] (BOTTOM 2.671185226, HILLSLOPE 0.615272847, MAX_EFFECT 58.33333333, TOP 100.0) is 4.04; in assay [1] (MAX_EFFECT 45.45454545), below 4; in assay [1] (MAX_EFFECT 45.58058925), below 4; in assay [1] (MAX_EFFECT 47.65100671) it was below 4; in [1] (MAX_EFFECT 48.17658349), below 4.

Consider `CC(C)C[C@H](N)COc1cccc(F)c1Oc1ccc(Cl)cc1`, for which the PXC50 in assay [1] (BOTTOM 2.189725924, HILLSLOPE 1.340429131, MAX_EFFECT 78.50287908, TOP 100.0) amounted to 4.39; in assay [1] (BOTTOM 6.665693755, HILLSLOPE 1.000390525, MAX_EFFECT 63.08724832, TOP 89.83359252) it was 4.34; in assay [1] (BOTTOM 8.555350196, HILLSLOPE 1.300138335, MAX_EFFECT 82.32235702, TOP 100.0), 4.4; in assay [1] (BOTTOM 9.084234051, HILLSLOPE 1.282962904, MAX_EFFECT 79.16666667, TOP 100.0) it was 4.36; in assay [1] (BOTTOM -2.40342641, HILLSLOPE 1.582156808, MAX_EFFECT 66.8261563, TOP 100.0), 4.18.

Consider `O=C(c1ccc2[nH]ccc2c1)N1CCn2cnc(COCC3CC3)c2C1`, for which the PXC50 is 4.27 in [1] (BOTTOM 5.122464756, HILLSLOPE 1.784249951, MAX_EFFECT 79.5379538, TOP 100.0); 4.07 in assay [1] (BOTTOM 5.453463465, HILLSLOPE 1.390916791, MAX_EFFECT 57.24637681, TOP 100.0); below 4 in assay [1] (MAX_EFFECT 37.27598566). The Percent Effect was 1.11% in [2]; 7.79% in assay [3]; 5.2% in [4]; -2.14% in assay [5]; -2.66% with Trypanosoma cruzi; 13.6% in [6]. For the same compound, the Percent Effect was 17.4% in [7]; 5.61% in the assay listed under Homo sapiens; 26.5% in assay [8]; 37.2% in assay [9]; -6.46% in [10].
